# Test results from ChEMBL document CHEMBL1961873, “Compounds: GSK PKIS; Assays: Nanosyn kinase panel” (2012).
# Several values for one entry are separate records, joined by “and”; a condition that tells them apart may be missing. Equal values may be shown once.
# Columns and labels:
# [1] = target: Platelet-derived growth factor receptor beta (Homo sapiens) (UniProt P09619); settings: at 1 µM;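 note: each value is a mean percent inhibition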
# [2] = target: Tyrosine-protein kinase FRK (Homo sapiens) (UniProt P42685); settings: at 0.1 µM
# Sequence of Tyrosine-protein kinase FRK (Homo sapiens) (P42685 whole entry): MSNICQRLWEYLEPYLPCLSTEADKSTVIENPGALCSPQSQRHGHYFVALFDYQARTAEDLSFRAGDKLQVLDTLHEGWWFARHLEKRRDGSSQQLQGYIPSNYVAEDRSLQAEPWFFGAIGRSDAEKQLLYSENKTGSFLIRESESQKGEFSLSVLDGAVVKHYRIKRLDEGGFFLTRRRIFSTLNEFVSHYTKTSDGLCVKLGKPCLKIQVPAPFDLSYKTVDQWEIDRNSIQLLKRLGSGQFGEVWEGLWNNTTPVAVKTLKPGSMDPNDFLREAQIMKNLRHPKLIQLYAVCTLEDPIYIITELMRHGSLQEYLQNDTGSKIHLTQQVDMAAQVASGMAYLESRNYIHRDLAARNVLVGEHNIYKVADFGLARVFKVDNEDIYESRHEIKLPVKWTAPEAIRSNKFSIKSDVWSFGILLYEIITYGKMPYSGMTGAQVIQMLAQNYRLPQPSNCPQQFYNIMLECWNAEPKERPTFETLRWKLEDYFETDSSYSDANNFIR
# [3] = target: Tyrosine-protein kinase FRK (Homo sapiens) (UniProt P42685); settings: at 1 µM
# [4] = target: Protein-tyrosine kinase 2-beta (Homo sapiens) (UniProt Q14289); settings: at 0.1 µM
# [5] = target: Protein-tyrosine kinase 2-beta (Homo sapiens) (UniProt Q14289); settings: at 1 µM
# [6] = target: Proto-oncogene tyrosine-protein kinase receptor Ret (Homo sapiens) (UniProt P07949); settings: at 0.1 µM
# Sequence of Proto-oncogene tyrosine-protein kinase receptor Ret (Homo sapiens) (P07949 whole entry): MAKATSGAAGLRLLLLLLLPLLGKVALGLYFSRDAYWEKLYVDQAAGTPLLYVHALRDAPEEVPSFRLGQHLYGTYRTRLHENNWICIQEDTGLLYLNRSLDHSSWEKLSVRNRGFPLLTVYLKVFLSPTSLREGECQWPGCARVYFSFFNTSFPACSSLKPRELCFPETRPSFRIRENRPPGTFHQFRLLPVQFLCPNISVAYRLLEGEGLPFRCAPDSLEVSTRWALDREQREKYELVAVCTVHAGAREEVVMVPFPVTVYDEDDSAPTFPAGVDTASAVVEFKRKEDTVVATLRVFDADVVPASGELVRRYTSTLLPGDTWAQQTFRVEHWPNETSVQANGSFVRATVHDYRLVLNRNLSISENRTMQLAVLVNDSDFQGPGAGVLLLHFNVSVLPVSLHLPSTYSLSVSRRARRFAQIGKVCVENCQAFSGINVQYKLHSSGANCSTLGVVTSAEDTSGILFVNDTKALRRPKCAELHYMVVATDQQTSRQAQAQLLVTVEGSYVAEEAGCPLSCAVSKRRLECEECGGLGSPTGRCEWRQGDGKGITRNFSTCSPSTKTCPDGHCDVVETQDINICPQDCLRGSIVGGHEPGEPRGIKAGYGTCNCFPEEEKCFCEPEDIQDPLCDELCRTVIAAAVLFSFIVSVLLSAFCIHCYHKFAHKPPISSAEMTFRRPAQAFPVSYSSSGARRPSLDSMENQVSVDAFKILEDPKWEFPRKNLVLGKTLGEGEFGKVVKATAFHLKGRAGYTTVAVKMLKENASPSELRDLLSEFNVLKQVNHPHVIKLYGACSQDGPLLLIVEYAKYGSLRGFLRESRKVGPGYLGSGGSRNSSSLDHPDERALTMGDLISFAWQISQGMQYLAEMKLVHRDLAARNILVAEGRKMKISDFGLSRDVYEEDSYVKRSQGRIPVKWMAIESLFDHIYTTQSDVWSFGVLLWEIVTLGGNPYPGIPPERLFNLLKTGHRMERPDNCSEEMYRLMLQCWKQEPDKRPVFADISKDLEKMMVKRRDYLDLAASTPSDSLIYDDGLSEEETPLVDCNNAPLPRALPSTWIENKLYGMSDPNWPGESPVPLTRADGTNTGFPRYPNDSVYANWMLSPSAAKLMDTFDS
# [7] = target: Proto-oncogene tyrosine-protein kinase receptor Ret (Homo sapiens) (UniProt P07949); settings: at 1 µM
# [8] = tested on: Proto-oncogene tyrosine-protein kinase receptor Ret (Homo sapiens), P07949 [V804L]; settings: at 0.1 µM
# Sequence of Proto-oncogene tyrosine-protein kinase receptor Ret (Homo sapiens), P07949 [V804L] (P07949 whole entry V804L): as the sequence (P07949 whole entry) above, with V804L counted along it
# [9] = tested on: Proto-oncogene tyrosine-protein kinase receptor Ret (Homo sapiens), P07949 [V804L]; settings: at 1 µM
# [10] = tested on: Proto-oncogene tyrosine-protein kinase receptor Ret (Homo sapiens), P07949 [Y791F]; settings: at 0.1 µM
# Sequence of Proto-oncogene tyrosine-protein kinase receptor Ret (Homo sapiens), P07949 [Y791F] (P07949 whole entry Y791F): as the sequence (P07949 whole entry) above, with Y791F counted along it
# [11] = tested on: Proto-oncogene tyrosine-protein kinase receptor Ret (Homo sapiens), P07949 [Y791F]; settings: at 1 µM
# [12] = target: Macrophage-stimulating protein receptor (Homo sapiens) (UniProt Q04912); settings: at 0.1 µM
# Sequence of Macrophage-stimulating protein receptor (Homo sapiens) (Q04912 25-304 limits assumed): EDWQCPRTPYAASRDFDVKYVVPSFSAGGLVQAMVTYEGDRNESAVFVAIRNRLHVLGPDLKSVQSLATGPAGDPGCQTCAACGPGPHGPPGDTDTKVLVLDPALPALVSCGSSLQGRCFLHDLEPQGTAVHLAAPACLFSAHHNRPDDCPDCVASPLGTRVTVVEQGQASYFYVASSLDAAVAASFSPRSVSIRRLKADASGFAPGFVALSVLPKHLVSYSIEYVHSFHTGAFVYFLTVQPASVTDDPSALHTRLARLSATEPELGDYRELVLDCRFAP
# Sequence of Macrophage-stimulating protein receptor (Homo sapiens) (Q04912 310-1400 limits assumed): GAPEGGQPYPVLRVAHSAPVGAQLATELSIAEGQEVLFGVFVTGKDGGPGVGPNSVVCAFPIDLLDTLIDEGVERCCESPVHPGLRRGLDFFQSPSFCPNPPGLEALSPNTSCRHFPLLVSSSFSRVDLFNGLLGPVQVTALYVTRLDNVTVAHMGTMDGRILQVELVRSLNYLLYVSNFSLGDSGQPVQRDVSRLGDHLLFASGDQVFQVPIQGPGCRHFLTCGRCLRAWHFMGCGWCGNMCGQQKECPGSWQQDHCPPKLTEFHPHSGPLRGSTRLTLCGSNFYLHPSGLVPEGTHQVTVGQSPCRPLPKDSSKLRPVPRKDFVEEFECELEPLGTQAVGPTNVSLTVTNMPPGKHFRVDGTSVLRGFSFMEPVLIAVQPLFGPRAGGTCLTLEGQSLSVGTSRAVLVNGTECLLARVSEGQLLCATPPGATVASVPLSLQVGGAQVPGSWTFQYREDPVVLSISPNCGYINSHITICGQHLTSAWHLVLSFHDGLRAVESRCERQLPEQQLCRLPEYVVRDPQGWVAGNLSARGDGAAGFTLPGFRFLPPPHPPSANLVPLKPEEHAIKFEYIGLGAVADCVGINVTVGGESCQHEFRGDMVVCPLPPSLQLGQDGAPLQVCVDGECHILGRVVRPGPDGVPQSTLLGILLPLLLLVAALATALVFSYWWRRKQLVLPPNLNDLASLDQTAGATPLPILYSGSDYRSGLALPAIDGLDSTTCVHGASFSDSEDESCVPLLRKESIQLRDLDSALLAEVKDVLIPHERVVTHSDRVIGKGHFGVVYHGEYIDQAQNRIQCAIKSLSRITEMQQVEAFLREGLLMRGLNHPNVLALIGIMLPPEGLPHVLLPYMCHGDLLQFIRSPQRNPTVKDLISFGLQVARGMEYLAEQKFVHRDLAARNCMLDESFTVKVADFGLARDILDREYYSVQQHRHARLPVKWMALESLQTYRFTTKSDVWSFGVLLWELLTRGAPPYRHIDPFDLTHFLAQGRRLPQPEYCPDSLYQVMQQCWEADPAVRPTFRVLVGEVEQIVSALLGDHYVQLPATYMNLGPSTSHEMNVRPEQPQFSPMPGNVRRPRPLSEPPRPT
# [13] = target: Macrophage-stimulating protein receptor (Homo sapiens) (UniProt Q04912); settings: at 1 µM
# [14] = target: Proto-oncogene tyrosine-protein kinase ROS (Homo sapiens) (UniProt P08922); settings: at 0.1 µM
# [15] = target: Proto-oncogene tyrosine-protein kinase ROS (Homo sapiens) (UniProt P08922); settings: at 1 µM
# [16] = target: Proto-oncogene tyrosine-protein kinase Src (Homo sapiens) (UniProt P12931); settings: at 0.1 µM
# Sequence of Proto-oncogene tyrosine-protein kinase Src (Homo sapiens) (P12931 2-536 limits assumed): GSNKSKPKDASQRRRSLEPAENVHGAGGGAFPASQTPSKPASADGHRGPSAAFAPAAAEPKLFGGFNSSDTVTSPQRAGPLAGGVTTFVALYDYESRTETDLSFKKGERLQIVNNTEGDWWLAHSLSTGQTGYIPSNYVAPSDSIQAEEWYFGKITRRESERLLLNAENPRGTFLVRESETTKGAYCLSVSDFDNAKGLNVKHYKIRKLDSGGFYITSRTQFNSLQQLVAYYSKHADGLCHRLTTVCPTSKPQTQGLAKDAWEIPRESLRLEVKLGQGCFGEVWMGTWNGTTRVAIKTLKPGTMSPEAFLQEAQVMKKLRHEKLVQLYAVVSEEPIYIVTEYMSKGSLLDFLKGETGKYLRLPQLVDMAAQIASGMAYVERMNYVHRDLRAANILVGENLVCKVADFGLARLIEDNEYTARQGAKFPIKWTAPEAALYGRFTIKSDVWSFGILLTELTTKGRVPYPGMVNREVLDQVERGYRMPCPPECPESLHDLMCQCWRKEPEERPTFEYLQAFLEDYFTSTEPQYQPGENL
# [17] = target: Proto-oncogene tyrosine-protein kinase Src (Homo sapiens) (UniProt P12931); settings: at 1 µM
# [18] = target: Tyrosine-protein kinase Srms (Homo sapiens) (UniProt Q9H3Y6); settings: at 0.1 µM
# Sequence of Tyrosine-protein kinase Srms (Homo sapiens) (Q9H3Y6 whole entry): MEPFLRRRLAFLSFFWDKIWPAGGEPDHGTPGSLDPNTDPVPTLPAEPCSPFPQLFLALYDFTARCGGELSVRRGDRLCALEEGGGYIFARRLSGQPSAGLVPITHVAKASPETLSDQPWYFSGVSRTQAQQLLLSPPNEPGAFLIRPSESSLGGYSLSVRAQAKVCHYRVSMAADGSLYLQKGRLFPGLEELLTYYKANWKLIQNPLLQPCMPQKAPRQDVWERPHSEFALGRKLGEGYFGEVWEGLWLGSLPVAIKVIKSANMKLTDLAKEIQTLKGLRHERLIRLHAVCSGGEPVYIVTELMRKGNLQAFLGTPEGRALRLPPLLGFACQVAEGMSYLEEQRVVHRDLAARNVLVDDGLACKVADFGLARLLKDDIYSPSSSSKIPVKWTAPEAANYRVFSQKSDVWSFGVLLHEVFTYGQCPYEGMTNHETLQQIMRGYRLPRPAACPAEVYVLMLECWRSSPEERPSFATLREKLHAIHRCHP
# [19] = target: Tyrosine-protein kinase Srms (Homo sapiens) (UniProt Q9H3Y6); settings: at 1 µM
# [20] = target: Tyrosine-protein kinase SYK (Homo sapiens) (UniProt P43405); settings: at 0.1 µM;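 note: reported percentages are mean inhibition values for SYK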
SMILES,inhibition [1],inhibition [2],inhibition [3],inhibition [4],inhibition [5],inhibition [6],inhibition [7],inhibition [8],inhibition [9],inhibition [10],inhibition [11],inhibition [12],inhibition [13],inhibition [14],inhibition [15],inhibition [16],inhibition [17],inhibition [18],inhibition [19],inhibition [20]
CS(=O)(=O)Nc1ccc(-c2cc(-c3ccccc3)cc(C(N)=O)c2N)cc1,9.4%,-0.3%,1.63%,3.11%,8.02%,-0.09%,2.84%,2.01%,2.99%,4%,3.96%,-0.02%,-1.34%,4.8%,6.51%,2.73%,4.51%,-2.19%,-2.04%,-0.83%
NS(=O)(=O)c1cccc(N/C=C2\C(=O)Nc3ccccc32)c1,22.3%,3.47%,5.58%,14.1%,27.4%,7.9%,30.6%,11%,48.6%,10.1%,34.3%,-4.07%,7.57%,5.69%,9.87%,1.93%,12.9%,-0.1%,-1.56%,-6.93%
COc1cccc(Nc2nccc(-c3cnn4ncccc34)n2)c1,70%,0.08%,4.45%,28.5%,86.6%,1.21%,17.1%,3.16%,22.6%,2.74%,24%,6.23%,15.1%,38.2%,71.1%,7.33%,41.6%,1.25%,-1.9%,-0.98%
Cc1nnc(-c2cccc(-c3ccc(C(=O)NCC4CC4)cc3)c2)o1,8.15%,1.96%,3.45%,12.3%,9.85%,4.13%,7.32%,4.63%,16.7%,5%,14.4%,3.19%,8.29%,5.45%,6.04%,12.5%,10.2%,-2.52%,2.96%,-3.49%
COc1ccc2ncn(-c3cc(O[C@H](C)c4ccccc4C(F)(F)F)c(C(N)=O)s3)c2c1,37.5%,-0.74%,1.39%,-4.13%,-9.62%,1.52%,4.27%,3.57%,3.91%,2.46%,4.51%,-2.2%,0.45%,2.67%,3.29%,-2.12%,-0.06%,3.94%,1.04%,-1.01%
COc1ccc(-c2nn3ncccc3c2-c2ccnc(Nc3ccc(F)c(F)c3)n2)cc1,15.3%,0.7%,2.26%,6.54%,17.9%,4.85%,18.1%,16.2%,15.8%,9.34%,19.1%,1.18%,2.96%,6.57%,9.74%,3.58%,19.4%,-2.81%,1.37%,-2.45%
CC1(C)CC(n2cnc(-c3ccc(F)cc3)c2-c2ccnc(N)n2)CC(C)(C)N1,5.35%,0.92%,1.66%,4.26%,3.23%,-0.92%,-0.44%,2.21%,2.81%,1.42%,1.67%,2.97%,5.62%,5.01%,7.73%,-1.43%,5.26%,0.52%,-1.76%,-1.03%
COc1ccc(Nc2ncc(-c3ccccc3)o2)cc1OC,68%,-0.09%,4.33%,-5.6%,1.04%,6.8%,23.1%,4.53%,17.1%,6.85%,27.2%,-0.4%,5.46%,7.2%,24.5%,12.2%,54%,0.67%,2.69%,4.52%
OCCCNc1nccc(-c2c(-c3ccc(F)cc3)nn3cc(C(F)(F)F)ccc23)n1,14.4%,0.71%,1.35%,3.13%,7.75%,4.24%,11.4%,1.59%,3.05%,6.39%,6.1%,0.58%,1.65%,4.09%,6.03%,5.06%,8.49%,-0.48%,-0.71%,5.03%
COc1cccc(-n2ncc3c(N/N=C/c4ccc(C(=O)NCCN(C)C)cc4)ncnc32)c1,77.6%,3.91%,12.2%,5.72%,12.1%,22.4%,66.9%,12.7%,50.4%,37.3%,72.4%,28.8%,66.3%,11.2%,41.7%,65%,89.7%,2.52%,19.9%,-2.88%
N#Cc1ccc2c(-c3ccnc(NC4CC4)n3)c(-c3ccc(F)cc3)nn2c1,16.8%,1.44%,0.3%,-1.69%,0.44%,5.41%,8.1%,3.66%,2.65%,4.65%,10.8%,2.34%,0.41%,1.21%,1.91%,2.91%,3.58%,0.49%,-0.99%,0.61%
CS(=O)(=O)CCNCc1ccc(-c2ccc3ncnc(Nc4ccc(OCc5ccccc5)cc4)c3c2)o1,4.72%,0.38%,0.96%,7.76%,6.51%,2.99%,9.8%,3.01%,11.9%,3.34%,9.58%,2.59%,3.8%,1.11%,8.89%,9.13%,12.5%,-0.68%,2.59%,1.7%
Nc1nonc1-c1nc2cnccc2n1C1CC1,26.9% and 22.4%,3.06% and 1.01%,1.87% and 3.49%,9.52% and 11.2%,8.23% and 11.7%,4.13% and 4.16%,10.6% and 0.77%,4.79% and 3.57%,9.45% and 6.56%,6.44% and 5.27%,6.05% and 3.67%,-0.62% and 3.72%,9.46% and 1.74%,7.08% and 4.44%,15.1% and 14.1%,3.78% and -1.17%,8.03% and 5.68%,-1.43% and -0.81%,0.98% and 0.04%,1.89% and -3.36%
